Results on nine compounds are retold here after PubChem BioAssay (NCATS).

Records with an inconclusive call do not appear. The source made the active and inactive calls. The call rests on the fitted dose curve; in most records, active means well fitted inhibition curve with a large enough effect; inconclusive means small, poorly fitted or top-dose-only effect; inactive means flat fitted curve, though single readings scatter.
On the % scale 0 is the no-effect control and ±100 the full control effect.

In the experiment the test system is NIH3T3. Nature of the experiment: Cytotoxic Profiling of Annotated Libraries Using Quantitative High-Throughput Screening (AID 1296008). Further: nearly all actives have a fitted effect of over 60% in size. The conditions noted are these: Five cell lines viability, CellTiter-Glo ATP luminescence, 48-72 h; max response: stronger effect = lower value. In a few lines:
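Cells exposed to compounds for 48 or 72 hr at 37 degrees Celsius. Viability read as ATP-coupled luminescence with CellTiter-Glo after 10 min at room temperature.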
For `NS(=O)(=O)c1ccc(N2N=C(c3ccccc3)CC2c2ccccc2)cc1` (centres undefined), the max response is 2.93% (inactive). Regarding `Cc1nc(N2CCN(C(=O)c3ccco3)CC2)c2c3c(sc2n1)CCCC3`, the max response was 1.1% (inactive). Still for that read-out and setting: the value for `CCC(C)c1ccc(NC(=O)Cn2cnc3c2c(=O)n(C)c(=O)n3C)cc1` (centres undefined) was -2.04% (inactive); that for `Cn1ncnc1[C@@H]1c2n[nH]c(=O)c3cc(F)cc(c23)N[C@H]1c1ccc(F)cc1` was -15% (inactive). Regarding `COC(=O)CC[C@@H](C)C1CCC2C3CCC4C[C@H](OC(C)=O)CCC4(C)C3C[C@H](O)C21C` (some centres undefined), the result was inactive. Consider `O=C(c1ccc(F)cc1)N1CCCC(c2nc(-c3ccc(F)cc3)no2)C1` (centres undefined), for which the max response is -12.8% (inactive). On the same count and under the same terms, the value for `Cc1cn2c(n1)Cc1ccc(Cl)cc1C(c1ccc(N)cc1)=N2` was -15.7% (inactive). Turning to `C[C@@H]1O[C@@H](O[C@H]2[C@H](OC(=O)[C@]34CCC(C)(C)C[C@H]3C3=CCC5[C@@]6(C)C[C@H](O)[C@H](O[C@@H]7O[C@H](C(=O)O)[C@@H](O)[C@H](O)[C@H]7O)[C@@](C)(CO)C6[C@H](O)C[C@@]5(C)[C@]3(C)C[C@H]4O)O[C@@H](CO)[C@@H]2O)[C@H](O)[C@H](O)[C@H]1O[C@@H]1OC[C@@H](O)[C@H](O[C@H]2OC[C@](O)(CO)[C@H]2O)[C@H]1O` (some centres undefined), the max response was -0.318% (inactive).

In the case of `CCc1c(Cl)c(O)c(Cl)c(O)c1C(=O)O[C@H]1[C@H](O)[C@H](OC)[C@H](OC/C2=C\C=C\C[C@H](O)/C(C)=C\[C@H](CC)[C@@H](O[C@@H]3OC(C)(C)[C@@H](OC(=O)C(C)C)[C@H](O)[C@@H]3O)/C(C)=C/C(C)=C/C[C@@H]([C@@H](C)O)OC2=O)O[C@@H]1C`, the compound was classed as inactive.
